This is a sample that favours compounds with a hit; in the whole collection about 6.1% have one here.
HepG2 viability: counter-screen for TGF-b inhibitors: cytotoxicity in HepG2 cells; HepG2 CAGA-GFP viability, ATP luminescence, 18 h; actives 0.76% (n = 410,000); Potency, µM (series often up to 46.1 µM), for inactives: top-dose activity change, negative = cytotoxicity, most hits filed as cytotoxic
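HepG2 CAGA-GFP cells (1000/well, DMEM with 1% FBS) received compound, then TGF-beta at 500 pg/mL final, and were incubated 18 hours at 37 degrees C. Viability was read by CellTiter-Glo luminescence. Media-only wells were set as complete cell-killing and DMSO as no toxicity.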
TGFb inhibitor: blocks TGF-b signaling. HepG2 CAGA-GFP TGF-b/SMAD3 reporter, GFP fluorescence, 18 h; TGF-beta stimulated, 500 pg/mL final. Potency, µM (titrated, usually from 46.1 µM), for the others: at the highest dose activity, negative = inhibition, usual class: inhibitors. actives 1.2% (n = 410,000). AID 588855; also: % is scaled to controls: 0 for no effect and ±100 for the full control effect; nearly all actives have a fitted effect of over 65% in size
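Smad-responsive CAGA-GFP expression was quantified in HEPG2 cells exposed to compounds and 500 pg/mL final TGF-beta for 18 h at 37 degrees C; unstimulated wells defined full inhibition.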
RORg inh: ROR gamma (mouse) transcription inhibition; P51450; Drosophila S2 Gal4-RORgamma UAS-luciferase reporter, 20 h; Potency, µM (top dose mostly 53.6 µM), for the others: top-dose activity change, negative = inhibition, most hits filed as inhibitors; actives 5.4% (n = 310,000); also: % is scaled to controls: 0 for no effect and ±100 for the full control effect; nearly all actives have a fitted effect of over 60% in size
Target sequence (P51450 whole entry, looked up, the tested form may be a part): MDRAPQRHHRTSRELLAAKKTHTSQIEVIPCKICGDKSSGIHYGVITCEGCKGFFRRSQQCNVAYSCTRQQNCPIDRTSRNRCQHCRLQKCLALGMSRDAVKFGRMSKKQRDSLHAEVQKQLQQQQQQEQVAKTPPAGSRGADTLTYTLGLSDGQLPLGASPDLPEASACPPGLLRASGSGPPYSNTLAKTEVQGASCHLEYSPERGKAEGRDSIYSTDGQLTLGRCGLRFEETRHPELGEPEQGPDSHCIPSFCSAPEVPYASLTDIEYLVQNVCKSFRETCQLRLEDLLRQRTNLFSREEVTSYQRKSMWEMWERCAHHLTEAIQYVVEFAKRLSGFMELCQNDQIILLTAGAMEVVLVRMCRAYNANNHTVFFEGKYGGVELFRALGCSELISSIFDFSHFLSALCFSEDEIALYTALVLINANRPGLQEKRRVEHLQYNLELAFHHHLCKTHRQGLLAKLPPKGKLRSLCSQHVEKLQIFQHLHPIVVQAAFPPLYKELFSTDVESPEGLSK
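Drosophila S2 cells stably expressing Gal4-DBD/mouse RORγ fusion under metallothionein promoter plus UAS-luciferase; compound 1 h, then 700 uM CuSO4 induction for 20 h at ambient temperature; inhibition read as reduced luminescence.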
VP16 counter: Gal4-VP16 reporter inhibition counter-screen; actives 3.5% (n = 310,000); Drosophila S2 Gal4-VP16 UAS-luciferase, luminescence, 20 h; AID 2546; Potency, µM (titrated, usually from 53.6 µM), without a hit: at the highest dose activity, negative = inhibition, hits mostly inhibitors;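 also: Gal4-VP16 expression switched on by copper sulfate through the metallothionein promoter; % is scaled to controls: 0 for no effect and ±100 for the full control effect; nearly all actives have a fitted effect of over 50% in size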
ATXN2 expr inh: ATXN2 expression inhibition; AID 1745845; HEK-293 ATXN2-luciferase reporter, luminescence, 24 h; actives 0.72% (n = 360,000); Potency, µM (titrated, usually from 57 µM), for the others: at the highest dose activity change, negative = inhibition, usual class: inhibitors; also: % is scaled to controls: 0 for no effect and ±100 for the full control effect; nearly all actives have a fitted effect of over 55% in size
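ATXN2-luciferase reporter cells (luciferase flanked by upstream and downstream ATXN2 gene portions) were treated 24 h at 37 °C with compounds at up to 57 uM. SteadyGlo luminescence gave expression; GF-AFC fluorescence gave viability.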
ATXN viability: viability counter-screen for ATXN expression inhibitors; Potency, µM (top dose mostly 56.7 µM), most hits filed as cytotoxic; S2 cells (HEK-293 line with an ATXN2-luciferase reporter) viability, CellTiter-Fluor protease fluorescence, 24 h; actives 0.49% (n = 400,000); AID 651635; also: nearly all actives have a fitted effect of over 40% in size
* hit, by the source's call; i = inactive; ? = inconclusive; · = not tested or not shown; [ ] = dose if it differs, or a comment. Calls follow the shape of the dose curve; as a rule, active = well fitted curve in the direction sought with a large enough effect; inconclusive = small, poorly fitted or top-dose-only effect, or another doubt; inactive = no such curve, though single readings can be large; an effect the other way counts as inactive or inconclusive. Potency is read from the fitted curve at half-maximal effect.

SMILES | HepG2 viability | TGFb inhibitor | RORg inh | VP16 counter | ATXN2 expr inh | ATXN viability
COc1ccc(-c2csc3[nH]c(=S)n(-c4ccccc4)c(=O)c23)cc1OC | -1% | 1% | 2.5µM* | 3.2µM* | -6% | i
O=C(Nc1ccc(NC(=O)c2ccco2)c(Cl)c1)c1ccc2c(c1)OCCO2 | -16% | -1% | ? | ? | -2% | i
Cc1nn(CC(=O)N2CCC(C)CC2)c(=O)c2cc3occc3n12 | 8% | -4% | · | · | 13% | i
CCc1ccc(NC(=O)c2cnn3ccccc23)cc1 | -40% | -1% | 13µM* | ? | ? | i
O=[N+]([O-])c1ccc(COc2cccc(CN3CCCC3)c2)cc1 | -35% | -18% | · | · | 1% | i
CCN(C(=S)Nc1cccc(C)c1)c1ccccc1 | 19% | -5% | 16µM* | ? | 1% | i
COC(=O)COn1c(-n2nc(C)cc2C)nc2ccccc2c1=O | -1% | 1% | 4µM* | 8.9µM* | -5% | i
Cc1ccc(CC2CC(=O)N(c3ccc(C)cc3)C2=O)cc1 (centres undefined) | -3% | 1% | 34% | 0% | 4% | i
C=CCc1cccc(/C=N/NC(=O)CCC(=O)Nc2ccc(F)cc2)c1O | -16% | ? | 1µM* | 1µM* | 3.5µM* | i
CCN(CC)c1ccc(NC(=O)CCc2nc3cccnc3n2Cc2cccs2)c(C)c1 | -11% | 10% | · | · | · | ·
NC(=O)c1ccccc1N/C=C/C(=O)c1ccc(Cl)cc1 | -30% | 0% | 1.4µM* | 1.6µM* | 6% | i
O=C(N[C@@H](Cc1ccccc1)C(=O)OCc1ccccc1)c1nc[nH]c1C(=O)NCc1ccccc1 | -18% | -11% | 10µM* | ? | 5% | i
COc1cccc(-c2cc(C(=O)N3CCN(S(=O)(=O)c4ccccc4)CC3)[nH]n2)c1 | -8% | -16% | 30% | 2% | -4% | i
CN(C)c1ccc(/C=C2\C=Cc3ccccc32)cc1[N+](=O)[O-] | -18% | -5% | · | · | · | ·
CCOC(=O)c1ccc(NC(=O)Cn2nc3c4ccccc4n(Cc4cccc(F)c4)cc-3c2=O)cc1 | 4% | 0% | · | · | 15% | i
CCOc1ccccc1NC(=S)N1CCN(c2cccc(OC)c2)CC1 | 0% | -19% | 13µM* | ? | -3% | i
Cc1nn2c(C(F)(F)F)cc(-c3ccc(OC(C)C)cc3)nc2c1C#N | -17% | -21% | · | · | 11% | i
CCc1cc2c(nc1CC)CCN(CC/C(C)=N/O[C@@H](C)CN1CCCCc3nc(C)c(C)cc31)C2 | · | · | -1%[10 µM] | 4%[10 µM] | · | ·
CC(/C=N/Nc1nc(C)cc(C)n1)=C\c1ccc(C(C)C)cc1 | -3% | -6% | 11µM* | ? | 17% | i
O=C(O)CCCn1cc(NC(=O)COc2cc(F)ccc2[N+](=O)[O-])cn1 | 7% | -9% | -43% | 0.5µM* | -5% | i
O=c1[nH]c(N/N=C\c2ccc(F)cc2)nc2ccccc12 | -9% | 4% | 10µM* | -25% | · | i
O=S(=O)(c1ccc(Cl)cc1)N1CCN(Cc2c[nH]c3ccccc23)CC1 | 2% | -9% | -6% | 0% | · | ·
Cc1nnc(NC(=O)CSc2nnc(CCc3nc4ccccc4[nH]3)n2C)s1 | -16% | -14% | -13% | 0% | -2% | ?
CCc1cc(-c2n[nH]c(C)c2Oc2ccc(C(C)C)cc2)c(O)cc1O | -104% | -10% | 7.1µM* | ? | -32% | ?
CC(C)N(C(=O)N1CCN(c2ccnc3cc(Cl)ccc23)CC1)C(C)C | 1% | 0% | 19% | 0% | 25µM* | ?
SMILES | HepG2 viability | TGFb inhibitor | RORg inh | VP16 counter | ATXN2 expr inh | ATXN viability
CSc1ccc(CCNC(=O)CCn2c(=O)c3cccn3c3ccc(F)cc32)cc1 | 3% | -23% | · | · | · | ·
Cc1cccc2c1N(CCCOc1ccccc1)C(=O)C2=O | -23% | ? | -44% | ? | -3% | i
O=c1c(-c2ccc(F)cc2)nc2cnc(N3CCNCC3)nc2n1Cc1ccc(F)cc1 | · | · | 14µM* | ? | · | ·
CCCCc1ccc(NC(=S)NCc2ccccc2OC)cc1 | 1% | -1% | 2µM* | -30%[10 µM] | 3% | i
Cc1ccc(NC(=S)NNc2ccc([N+](=O)[O-])cc2S(=O)(=O)Nc2ccccc2C(=O)O)cc1C | -14% | ? | -34% | -27% | -7% | 32µM*
CC1=C(c2ccc(NN=C(C#N)C#N)cc2)NNC(=O)C1 | · | · | 22µM* | ? | · | ·
Cc1cc(-n2c(C)cc(C(=O)CSc3nc(N)cc(=O)[nH]3)c2C)no1 | -12% | -4% | ? | 22µM* | -20% | i
O=C(NCc1n[nH]c(=S)n1-c1ccc(Cl)c(Cl)c1)c1cccs1 | 8% | ? | 16µM* | 6% | -15% | i
CC(=O)Oc1ccc(-c2csc(Nc3cccc(C)n3)n2)cc1 | -60% | ? | 3.2µM* | 10µM* | 79% | ?
COc1ccc(-c2onc(C)c2C)cc1S(=O)(=O)N(C)Cc1ccco1 | -2% | ? | · | · | · | ·
COc1ccc(CCNC(=O)C(=O)NCC(c2cccs2)S(=O)(=O)c2ccccc2)cc1 (centres undefined) | -34% | -3% | · | · | -9% | i
COCCNc1nc(NCc2cccc(OC)c2)c2sc(-c3ccccc3)cc2n1 | 11µM* | ? | · | · | -24% | ?
CC1=CC(C)(C)NC(=S)N1c1cccc(Cl)c1 | -5% | 15% | · | · | -11% | i
CCCCCC(=O)N1C[C@@H](n2cc(-c3ccc(F)cc3)nn2)[C@H](O)C[C@@H]1c1ccc(C)cc1 | -29% | ? | · | · | ? | 16µM*
Cc1ccn2c(Nc3ccccc3)c(-c3ccccn3)nc2c1 | -1% | -13% | 16µM* | -16% | ? | i
CCC(C)n1c(NC(=O)c2ccccc2)c(C#N)c2nc3ccccc3nc21 (centres undefined) | 8% | ? | 10µM* | ? | -33% | ?
Cc1ccc(NC(=O)c2ccc(=O)n(Cc3ccccc3C)c2)c(C)c1 | -5% | 5% | · | · | -17% | i
COc1cc(CNC(=O)c2sc3ncccc3c2-n2cccc2)cc(OC)c1OC | 2% | -15% | · | · | -25% | ?
c1ccc(-c2csc(NC3=NCCCCC3)n2)cc1 | -22% | 18% | -14% | 6% | -12% | i
COc1ccc(/C=C/C(=O)NC(=S)N2CCSCC2)cc1 | 4% | 5% | 3.5µM* | 13µM* | 12% | i
